Sampled rows, rich in hits. Any-hit rate of the full collection: about 7.8%.
Vaccinia Venus = inhibitors of vaccinia virus (Venus reporter). Potency, µM (top dose mostly 36.5 µM), for the others: at the highest dose activity change, negative = inhibition, actives largely listed as inhibitors. 0.46% of 330,000 active. Vaccinia virus Venus reporter expression, fluorescence. AID 720580; calls by dose curve; tested in A549 cells; further: potency means the concentration at half of the fitted maximal effect; nearly all actives have a fitted effect of over 30% in size
HCMV antiviral = blocks human cytomegalovirus replication. HFF cells, HCMV-luciferase reporter, 72 h; hits give low values. activity change, negative = inhibition, % at 57.5 µM. 4.5% of 410,000 active; in the data active means activity change below about -60%; inconclusive means no clear call, values can overlap the other calls; inactive means above about -39%
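Two compound doses tested in HFFs infected with HCMV-luciferase, MOI 1 PFU/cell, 72 h at 37C. Lysate luminescence read with OneGlo; data normalized against buffer-only and 10uM Salinomycin inhibitor controls.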
Lassa entry inh = blocks Lassa virus binding to or entry into cells; Lassa virus pseudotype entry inhibition, cell reporter; Potency, µM (highest dose often 37.9 µM), inactives show at the top dose activity change, negative = inhibition, hits mostly inhibitors; 1.2% of 300,000 active; AID 540256; calls by dose curve; tested in HEK293 cells; further: potency means the concentration at half of the fitted maximal effect; nearly all actives have a fitted effect of over 50% in size
HCV inhibitor = HCV inhibition. Huh7.5.1 HCVcc-Cre infection, luciferase reporter, 44 h. Potency, µM (titrated, usually from 41.8 µM), inactives show top-dose activity change, negative = inhibition, usual class: inhibitors. 3.4% of 340,000 active. AID 651820; active means well fitted inhibition curve with a large enough effect; inconclusive means small, poorly fitted or top-dose-only effect, or another doubt; inactive means no such curve, though single readings can be large or run the other way; further: potency means the concentration at half of the fitted maximal effect
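Reporter virus HCVcc-Cre (~0.5 moi) infects cells exposed to compound; seeding density 1,000 cells/well with 4 h settling beforehand. Luminescence, 15 sec read, taken 44 h post-infection following a 15 min RT substrate incubation.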
Marburg entry inh = blocks Marburg virus binding to or entry into cells | Potency, µM (titrated, usually from 37.8 µM), for the others: top-dose activity change, negative = inhibition, hits mostly inhibitors | AID 540276 | 1.8% of 300,000 active | Marburg virus pseudotyped entry inhibition, cell reporter; calls by dose curve; tested in HEK293 cells; further: potency means the concentration at half of the fitted maximal effect
VACV mCherry inh = inhibitors of vaccinia virus infection (mCherry reporter signal) | AID 720579 | Vaccinia virus mCherry reporter infection, fluorescence | Potency, µM (series often up to 36.5 µM), without a hit: at the top dose activity change, negative = inhibition, hits mostly inhibitors | 0.63% of 310,000 active; calls by dose curve; tested in A549 cells; further: potency means the concentration at half of the fitted maximal effect; nearly all actives have a fitted effect of over 35% in size
Numbers without * were called inactive; i = inactive; ? = inconclusive; · = no result shown; [ ] = dose if it differs, or a comment. On the % scale 0 is the no-effect control and ±100 the full control effect.

SMILES	Vaccinia Venus	HCMV antiviral	Lassa entry inh	HCV inhibitor	Marburg entry inh	VACV mCherry inh
COC(=O)c1[nH]c2cc(OC)ccc2c1NC(=O)c1c(F)cccc1F	·	-16	·	13µM*	·	·
CCc1ccccc1NC(=O)c1cc(S(=O)(=O)N(CC)c2ccccc2)ccc1F	-12%	?	?	·	·	-9%
COC(=O)C1=C2CCO[C@H]2[C@@H]2[C@@H](C)[C@H](OC)c3ccccc3[C@@H]12	·	·	-6%[14.3 µM]	·	?	·
O=C(NCC1CCCO1)/C(=C\c1cccc([N+](=O)[O-])c1)NC(=O)c1ccccc1 (centres undefined)	-5%	20	1%	5%	-9%[46.1 µM]	-10%
O=C(Nc1cccnc1)c1ccccc1-c1ccccc1	·	-60*	·	-6%	·	·
c1ccc(-c2cn3nc(-c4ccccc4)sc3n2)cc1	-15%	·	?	?	?	-6%
CC(C)c1ccc(NC(=O)C2CCN(S(=O)(=O)c3ccc4c(c3)NC(=O)CO4)CC2)cc1	·	-68*	·	?	·	·
CCOC(=O)c1ccc(NC(=O)c2ccc(C)c(S(=O)(=O)N3CCOCC3)c2)cc1	?	?	?	5µM*	2.8µM*	?
CN1CCN(Cc2c(O)ccc3occ(C(=O)c4ccccc4)c23)CC1	·	14	-25%	?	?	·
COC(=O)C1CCN(S(=O)(=O)c2c[nH]c(=O)[nH]c2=O)CC1	-4%	7	·	·	·	i
CCN(CC)CCCNc1ccc(-c2nnc(-c3ccc(OCC(C)C)cc3)o2)cn1	-8%	-26	21%[46.1 µM]	8.9µM*	0%[46.1 µM]	-19%
CC(C)=CCN1CCN(Cc2ccc(C)s2)CC1CCO (centres undefined)	-16%	-67*	?	8%	-9%	-1%
Cc1cc(Br)cc(C)c1NC(=O)c1sc2ncn(Cc3cccc(F)c3)c(=O)c2c1C	-12%	-33	-6%[46.1 µM]	·	·	-19%
CCCCN(CC)CCCNC(=O)c1cn(CC)c2ccc(S(=O)(=O)N3CCOCC3)cc2c1=O	-1%	-4	-4%[46.1 µM]	·	-8%[46.1 µM]	-3%
CC(C)c1c(C(=O)NCC2(N3CCCCC3)CCCC2)cnn1-c1nccc(-c2ccco2)n1	-11%	·	·	·	·	-15%
COc1ccc(-c2noc(-c3ccc(N4CCN(c5ccc(OC)cc5)CC4)c([N+](=O)[O-])c3)n2)cc1	-5%	4	17%[46.1 µM]	·	?	-4%
CCc1nn(CC(=O)Nc2c(C)cc(C)cc2C)c(=O)c2cc3sccc3n12	-6%	-14	·	·	?	-13%
O=C(Nc1nc2ccc(Cl)cc2s1)C1CC1	·	-23	·	8.9µM*	·	·
COc1cccc(C(=O)NCc2cn3ccccc3n2)c1	-5%	-25	-4%[46.1 µM]	·	-11%[46.1 µM]	-11%
CCOc1ccccc1NC(=O)CSc1cn(CC(=O)N2CCCCCC2)c2ccccc12	-10%	?	15%[46.1 µM]	·	·	-12%
COc1nc(-c2ccccc2)ccc1-c1noc(-c2cccnc2)n1	·	-104*	32%	27%	0%	·
CCc1ccccc1N(C)C	-4%	·	·	·	·	-8%
CN1C(C(=O)c2ccccc2)=C(N)c2ccccc2S1(=O)=O	-11%	65	-5%[46.1 µM]	4%	-7%[46.1 µM]	-4%
CC(C)c1ccc(NC(=O)Cn2c(=O)n(CCc3ccccc3)c(=O)c3ccccc32)cc1	-11%	14	20%[46.1 µM]	·	19%[46.1 µM]	-12%
Brc1ccc2[nH]c3c(N4CCc5ccccc5C4)ncnc3c2c1	·	·	-28%	3.5µM*	?	·
CCOc1ccc(NC(=O)CSc2ncc(-c3ccc(F)cc3)n2Cc2ccco2)cc1	-10%	-27	·	10µM*	·	-25%
CC1Cc2ccccc2N1S(=O)(=O)c1cccc(C(=O)NCCCO)c1 (centres undefined)	-23%	20	-18%	-15%	-6%	-17%
COc1ccc(C(O)(C2CCCCC2)C(CN2CCOCC2)c2ccccc2)cc1 (centres undefined)	·	-61*	·	-20%	·	·

High-throughput results as filed in PubChem.
